Bioassay records deposited in PubChem BioAssay by several laboratories.
Only some compounds are listed: those with a hit (about 1.3% of all), similar ones and a draw of the others.
RTF Ca sens inh = cardiac RTF calcium sensitivity inhibitors, primary screen, biochemical, IANBD-TnC fluorescence, EC70 calcium. Troponin I, cardiac muscle (Homo sapiens) + Troponin T, cardiac muscle (Homo sapiens) + …. IANBD-labeled cardiac RTF, Ca2+ fluorescence. inhibition, % at 7.15 µM. 340,000 compounds, 0.12% hits. AID 493244, 2011;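 active = inhibition above the mean inhibition of all tested compounds plus 3 SD, cut at about 17% in these data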;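 note: assay run at fixed EC70 calcium of 1.6 mM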
RTF Ca sens act = cardiac RTF calcium sensitivity activators, primary screen, biochemical, IANBD-TnC fluorescence, EC20 calcium. AID 493008, 2010. activation, % at 7.2 µM. Troponin I, cardiac muscle (Homo sapiens) + Troponin T, cardiac muscle (Homo sapiens) + …. IANBD-labeled TnC RTF fluorescence at EC20 calcium; 0% EC20 calcium, 100% full calcium. 340,000 compounds, 0.24% hits;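 active = activation above the mean over all tested compounds plus 3 SD, cut at about 30% in these data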;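 note: rise in fluorescence read as greater calcium sensitivity of cardiac thin filaments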
Keap1 Nrf2 FP = Keap1-Nrf2 protein-protein interaction inhibitors, primary screen, biochemical, fluorescence polarization, single point | AID 504523, 2011 | Kelch-like ECH-associated protein 1 (Homo sapiens), Q14145 | 340,000 compounds, 0.15% hits | Keap1 Kelch-Nrf2 peptide fluorescence polarization, 1536-well | inhibition, % at 9.4 µM; in the data active = inhibition above about 12%;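 note: human Keap1 Kelch domain with fluorescein labeled Nrf2 9mer peptide probe; 0% = neutral control wells and 100% = peptide positive control; higher means more block of Keap1 binding to Nrf2 peptide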
Target sequence (Q14145 whole entry, looked up, the tested form may be a part): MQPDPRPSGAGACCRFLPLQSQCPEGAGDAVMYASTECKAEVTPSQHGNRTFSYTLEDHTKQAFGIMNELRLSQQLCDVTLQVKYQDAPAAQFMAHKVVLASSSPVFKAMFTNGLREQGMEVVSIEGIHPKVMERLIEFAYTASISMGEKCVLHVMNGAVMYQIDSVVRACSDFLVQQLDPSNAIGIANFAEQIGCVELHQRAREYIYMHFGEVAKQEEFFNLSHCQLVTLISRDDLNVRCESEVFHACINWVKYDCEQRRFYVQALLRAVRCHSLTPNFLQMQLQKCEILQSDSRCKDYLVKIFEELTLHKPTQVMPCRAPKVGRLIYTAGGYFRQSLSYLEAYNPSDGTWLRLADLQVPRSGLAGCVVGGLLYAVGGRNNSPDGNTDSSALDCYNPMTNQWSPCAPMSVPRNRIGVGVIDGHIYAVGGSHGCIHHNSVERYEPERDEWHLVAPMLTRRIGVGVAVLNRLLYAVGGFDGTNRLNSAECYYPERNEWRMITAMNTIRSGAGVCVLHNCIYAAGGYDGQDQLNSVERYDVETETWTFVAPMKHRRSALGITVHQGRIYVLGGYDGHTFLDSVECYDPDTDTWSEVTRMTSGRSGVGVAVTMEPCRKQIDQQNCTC
CRFBP-R2 agonist = agonists of CRF-BP/CRF-R2 complex, primary screen, cell-based, HEK293, calcium dye fluorescence, uHTS | activation, % at 13.2 µM | calcium dye fluorescence (FLIPR); percent of saturating CRF peptide response | AID 588473, 2011 | 350,000 compounds, 0.46% hits;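 active = activation of at least 50%, plus an integration ratio under a set limit after plate pattern correction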;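 note: plate controls were neutral control wells without compound for no effect and CRF at EC100 for full effect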
LANA DNA inh = inhibitors of KSHV C-LANA binding to DNA, primary screen, biochemical, fluorescence polarization, FAM-LBS DNA, MBP-C-LANA, single point | Kaposi's sarcoma herpesvirus LANA C-terminal domain (residues 932-1162) DNA binding | inhibition, % at 9 µM | 340,000 compounds, 0.078% hits;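 active = highest replicate inhibition at or above 60% at 9 µM, even if other replicates fall short; inactive = all replicates below 60% inhibition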;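 note: 0% = neutral control wells and 100% = 4 µM acridine orange control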
CRFR2-BP antag = antagonists of CRF-BP/CRF-R2 complex, primary screen, cell-based, HEK293, calcium dye fluorescence, uHTS. CRF-induced calcium fluorescence. inhibition, % at 11.8 µM. 350,000 compounds, 0.59% hits. AID 588475, 2011;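 active = inhibition of the ligand-induced calcium signal above about 50% at the single tested concentration, limit read from the data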
* marks the source's active call; other numbers are inactive results.

SMILES	RTF Ca sens inh	RTF Ca sens act	Keap1 Nrf2 FP	CRFBP-R2 agonist	LANA DNA inh	CRFR2-BP antag
Cc1c(Cl)ccc2c1NC(=O)C21NC(CCC(N)=O)[C@H]2C(=O)N(c3ccc(Cl)cc3)C(=O)[C@H]21 (some centres undefined)	-21.3	1.0	-1.3	-2.1	0.4	50.4*
CN1CCC[C@@H]1CCNC(=O)c1cccc2c1C(=O)c1ccc(N3CCCC3)cc1S2(=O)=O	-27.6	18.2	-33.5	13.8	-2.5	-7.8
CC1C=CCC2C(=O)N(c3cccc(C(=O)Nc4ccc(Br)cc4)c3)C(=O)C12 (centres undefined)	5.1	-5.6	-6.4	3.2	-1.9	-8.6
COC(=O)c1sc2cc([N+](=O)[O-])cc(SCC(C)C)c2c1N	-24.9	4.0	-4.3	54.8*	0.8	-155.6
CCC1CCCCN1CCCNC(=O)c1cn(C)c2ccc(S(=O)(=O)N(C)C3CCCCC3)cc2c1=O (centres undefined)	-2.5	1.4	-1.8	0.5	-0.3	56.2*
CN(C)c1ccc(NC2=C(Cl)C(=O)c3ccccc3C2=O)cc1	2.8	-1.7	0.3	-0.1	-0.1	75.2*
O=C1C[C@@H](c2ccc(O)cc2)Oc2cc(O)cc(O)c21	-6.0	1.4	-2.8	1.2	-0.7	0.9
NS(=O)(=O)c1cccc(NC(=O)c2cccc(N3C(=O)c4ccccc4C3=O)c2)c1	-7.2	7.0	-5.2	-6.0	0.8	14.6
COc1cc2c(cc1OC)-c1cc(Nc3ccc(C(=O)O)cc3)nc(=O)n1CC2	0.9	0.1	-0.4	0.1	-1.7	117.3*
CSc1ccccc1C(=O)N1CCN(S(=O)(=O)c2sc(C(=O)O)c(C)c2C(=O)O)CC1	-9.2	1.0	1.7	0.8	-0.7	84.3*
Cc1cc(C)nc(/N=C(\N)Nc2ccc(OCCC(C)C)cc2)n1	-5.5	-9.0	-0.2	74.5*	-1.5	-35.0
COc1cc(/C=C/C(=O)OCC(=O)NCc2ccco2)cc(OC)c1OC	7.6	-3.0	-0.7	2.2	-0.6	2.7
Cc1nnc(SCc2ccc(F)cc2Cl)s1	-8.7	6.7	0.2	-4.5	-1.1	18.6
COc1ccc(S(=O)(=O)N2CCOC2CNC(=O)C(=O)NCCc2ccccc2)cc1C (centres undefined)	-0.1	-0.8	-3.3	-0.8	-1.2	139.6*
O=c1[nH]c2ccc(Cl)cc2[nH]1	-3.1	-2.3	-2.5	1.6	-0.5	109.4*
CCCN1C(=O)C2(OCCO2)c2cc(Cl)ccc21	-12.9	-4.1	-4.7	-0.8	0.0	4.6
CCOC(=O)N1CCN(Cc2ccccc2F)CC1	-1.1	-0.3	-0.4	-1.5	-0.2	18.6
COc1ccc(Cc2nnc(NS(C)(=O)=O)s2)cc1	-0.7	-1.7	-1.2	0.0	2.8	8.6
CCCC(=O)n1nc(-c2ccc(Cl)cc2)nc1SC	-7.4	-2.2	0.0	2.1	78.4*	8.7
CCOc1ccc(NC(=O)CCC(=O)NNC(=O)COc2ccc(C)cc2Br)cc1	-2.6	5.4	-3.9	-1.3	-1.6	-1.7
COc1ccc(-c2csc(Nc3ccccc3)[n+]2Cc2ccccc2)cc1	-2.7	-2.2	-7.0	0.9	-1.0	12.4
Cc1cccc(N(C(=O)c2nsc(Cl)c2Cl)C(C(=O)NC2CCCC2)c2ccc(O)cc2)c1C (centres undefined)	-0.2	0.1	-1.0	-3.6	0.1	91.4*
COc1cc2nc3occc3c(OC)c2cc1OC	-11.1	-1.3	-2.3	-0.4	-1.6	2.7
CCCN(C(=O)CSc1n[nH]c(-c2ccc(OC)cc2)n1)c1c(N)n(Cc2ccccc2)c(=O)[nH]c1=O	-2.6	-10.9	-2.5	1.0	0.1	59.2*
